The list shows a part of the results. Values without a mark were called inactive. Active and inactive are the calls of the source.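 How the source made its calls: active means mean inhibition across replicates of 40% or more; inactive means mean inhibition below 40%.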

The assay is described as follows: triacylglycerol accumulation inhibitors, retest, confirmation, cell-based, single concentration, Nile Red fluorescence, H9c2 (AID 651629).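 Further: plate controls were DMSO only wells for no effect and Triacsin C treated wells for full effect.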 The conditions noted are these: H9c2 lipid accumulation, at 12.5 µM, hits give high values, cells loaded with 200 µM oleic acid.
For `O=C(Nc1nc(-c2ccncc2)cs1)C1COc2ccccc2O1` (stereo not given), the inhibition (commonly the relative decrease from the control value, in per cent) was 31.4%.
Regarding `CN(C)C(=O)c1cccc(-c2cnc3c(NC=O)cc(-c4ccc(C(=O)N5CCOCC5)cc4)cn23)c1`, the inhibition is 58% (active).
Under `CCN(CC)CCC(c1ccc2c(c1)OCO2)c1c(OC)cc(OC)c2c(-c3ccccc3)cc(=O)oc12` (stereo not given) stands 47.8% (active); under `CCOCCC(=O)Nc1ccc2c(c1)c(=O)n(C)n2-c1ccc2ccccc2c1`, 47.5% (active); under `COc1ccc(/C=C2/CCCc3ccccc3C2=O)cc1`, 54.5% (active).
With `CCOC(=O)N1CCN(C(=O)c2ccccc2N(Cc2ccccc2)S(=O)(=O)c2ccc(OC)cc2)CC1`, the inhibition was 64.1% (active).
For `CCCOC(=O)c1[nH]c2c(c1C)C(=O)CC(c1cccs1)C2` (stereo not given), the inhibition is 35.2%.
In the case of `Cc1onc(NC(=O)c2ccc([N+](=O)[O-])o2)c1Br`, the inhibition is 46% (active).
In the case of `Cc1cc(N/N=C\c2ccc(Br)cc2)nc(-n2nc(C)cc2C)n1`, the inhibition was 58.6% (active).
Take `COc1cc(/C=C2\Oc3ccc(C#Cc4ccc(O)cc4)cc3C2=O)cc(OC)c1`: the inhibition is 103% (active).
In the case of `C/C(=N\Nc1ccc(Cl)nn1)c1ccccc1O`, the inhibition was 66.4% (active).
Then `COc1ccc(S(=O)(=O)N2CCc3ccccc32)cc1C(=O)Nc1cc(S(C)(=O)=O)ccc1Cl`, with 16.4%.
`O=C(Nc1ccccc1)Oc1cccc2cccnc12`: the inhibition is -3.58%.
Consider `O=C(Cc1cccc2ccccc12)Nc1ccc2oc(-c3ccccc3)nc2c1`, for which the inhibition was 25.7%.
Regarding `CN(C)CCNC(=O)c1cccc(-c2cnc3c(NC=O)cc(-c4cccc(C(F)(F)F)c4)cn23)c1`, the inhibition is 50.4% (active).
Take `CCCC(=O)Nc1nc2ccc(NC(=O)c3c(F)c(F)c(OC)c(F)c3F)cc2s1`: the inhibition was 69% (active).
On to `C=CCC[C@@H](Cc1ccc(F)cc1)C(=O)OC[C@H](Cc1c[nH]c2ccccc12)NC(=O)[C@@H](CC=C)CC(=O)N(CCO)Cc1ccccc1`, for which the inhibition is 80% (active).
As for `CC1(c2ccccc2)CC(C)(C)N(C(=O)c2cc([N+](=O)[O-])cc([N+](=O)[O-])c2)c2ccccc21` (stereo not given), the inhibition is 62.2% (active).
Consider `COc1ccc(-c2cc(NC=O)c3ncc(-c4cc(OC)c(OC)c(OC)c4)n3c2)c(OC)c1`, for which the inhibition is 79.3% (active).
Under `Cc1ccccc1OCC(=O)Nc1ccc(N2CCN(C(=O)C(C)C)CC2)c(Cl)c1` stands 7.1%.
Under `Cc1cc(NC(=O)CSc2nc(C(C)C)nc3sc4c(c23)CCC(C)C4)no1` (stereo not given) stands 51.7% (active).
On to `Oc1cccc2cc(-c3ccncc3)cnc12`, for which the inhibition was 71.1% (active).
For `Cc1ccccc1NC(=O)CSc1nc2ccc(Nc3nc(N4CCOCC4)nc(N4CCOCC4)n3)cc2s1`, the inhibition is 77.3% (active).
As to `O=C(CSc1nc2ccc(Nc3nc(N4CCOCC4)nc(N4CCOCC4)n3)cc2s1)NCc1ccco1`, the inhibition is 65.5% (active).
Consider `CC1(C(=O)NCc2ccco2)Cc2c(-c3ccc4c(c3)OCO4)ccnc2O1` (stereo not given), for which the inhibition is 61.9% (active).

(Values after PubChem BioAssay AID651629 (Sanford-Burnham Center for Chemical Genomics, 2012).)
